Source: PubChem BioAssay (NCI)
Compounds without any hit were thinned out: in the full panel of roughly 83,000, 20% have a hit.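 The endpoint reported here, percent growth, reads 100 for growth as untreated, 0 for no net growth and -100 for all cells dead.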

Legend:
Test in all cases: NCI-60 one-dose screen, 48 h (100 = growth as untreated, 0 = no growth, -100 = all killed)
Details in all cases: 10 µM unless noted; active = growth percent below 10; inactive = the rest
[1] = tested on: NCI-H23 lung
[2] = tested on: NCI-H226 lung
[3] = tested on: NCI-H322M lung
[4] = tested on: HOP-62 NSCLC
[5] = tested on: NCI-H460 lung
[6] = tested on: HOP-92 NSCLC
[7] = tested on: NCI-H522 lung
[8] = tested on: A549/ATCC NSCLC
[9] = tested on: 786-0 renal
[10] = tested on: COLO 205 colon
[11] = tested on: DU-145 prostate
[12] = tested on: K-562 leukemia
[13] = tested on: MALME-3M melanoma
[14] = tested on: MDA-MB-231 breast
[15] = tested on: RXF 393 renal
[16] = tested on: SF-268 CNS
[17] = tested on: SF-295 CNS
[18] = tested on: UACC-257 melanoma
[19] = tested on: M14 melanoma
[20] = tested on: SF-539 CNS

Measured: growth

CC1(C)OC2C(CO)OC(n3ccc(=O)[nH]c3=O)C2O1 (stereo not given)
inactive: [1] 102% | [2] 98.4% | [3] 92.5% | [4] 88.9% | [5] 100% | [6] 82.8% | [7] 81.5% | [8] 73.2% | [9] 105% | [10] 100% | [11] 112% | [12] 110% | [13] 85.2% | [14] 92.9% | [15] 113% | [16] 102% | [17] 104% | [18] 75.7% | [19] 105%

CN1CCCN(C(c2ccccc2)c2ccc(Cl)cc2)CC1 (stereo not given)
inactive: [1] 91.4% | [2] 93.9% | [3] 100% | [4] 94.2% | [5] 93% | [6] 60.4% | [7] 103% | [8] 107% | [9] 73.3% | [10] 103% | [11] 107% | [12] 90% | [13] 98.8% | [14] 95.8% | [15] 86.8% | [16] 82.3% | [17] 92.2% | [20] 96.9% | [19] 91.1%

CSc1cnc2ccccc2n1
inactive: [1] 103% | [2] 103% | [3] 94.4% | [4] 84.7% | [5] 102% | [6] 99.6% | [7] 80% | [8] 82.8% | [9] 107% | [10] 116% | [11] 115% | [12] 106% | [13] 88.7% | [14] 95.7% | [15] 111% | [16] 105% | [17] 97.9% | [18] 91.3% | [19] 97.3%

CC(=O)OC(C)c1cccc(C#N)c1 (stereo not given)
inactive: [1] 103% | [2] 94.7% | [3] 104% | [4] 94.8% | [5] 108% | [6] 91.3% | [7] 103% | [8] 98.6% | [9] 104% | [10] 113% | [11] 108% | [12] 103% | [13] 103% | [14] 108% | [15] 110% | [16] 103% | [17] 102% | [20] 101% | [18] 100% | [19] 97.4%

CSCCC(NC(=O)C(Cl)Cl)C(=O)O (stereo not given)
inactive: [1] 99% | [2] 88.5% | [3] 99.6% | [4] 77.9% | [5] 114% | [6] 85.2% | [7] 86.8% | [8] 80.5% | [9] 101% | [10] 99.7% | [11] 108% | [12] 97.8% | [13] 114% | [14] 99.3% | [15] 97.1% | [16] 99.1% | [17] 98.1% | [20] 96.1% | [19] 93.8%

O=C(NCc1ccco1)Nc1cccc2c(NC(=O)NCc3ccco3)cccc12
inactive: [1] 75.5% [100 µM] | [2] 112% [100 µM] | [3] 120% [100 µM] | [4] 104% [100 µM] | [5] 111% [100 µM] | [6] 124% [100 µM] | [7] 36.5% [100 µM] | [8] 108% [100 µM] | [9] 104% [100 µM] | [10] 71.4% [100 µM] | [11] 53% [100 µM] | [12] 32.9% [100 µM] | [13] 111% [100 µM] | [14] 97.9% [100 µM] | [15] 117% [100 µM] | [16] 96.3% [100 µM] | [17] 84.1% [100 µM] | [20] 30.2% [100 µM] | [18] 112% [100 µM] | [19] 66.3% [100 µM]

O=C(O)C1CSC(c2ccccc2)N1 (stereo not given)
inactive: [1] 95% | [2] 97% | [3] 98.8% | [4] 89.5% | [5] 98.5% | [6] 111% | [7] 79.4% | [8] 100% | [9] 112% | [10] 84.6% | [11] 105% | [12] 128% | [13] 98.8% | [14] 80.9% | [15] 106% | [16] 102% | [17] 99.8% | [18] 106% | [19] 95.6%

Cc1ccc(OC(=O)c2ccccc2)cc1
inactive: [1] 114% | [2] 100% | [3] 123% | [4] 97.7% | [5] 106% | [6] 130% | [7] 91.8% | [8] 98.7% | [9] 112% | [10] 96.1% | [11] 114% | [12] 101% | [13] 123% | [14] 126% | [15] 107% | [16] 108% | [17] 117% | [20] 106% | [18] 94.3% | [19] 113%

CN1CCN(C(=S)S)CC1
inactive: [1] 104% | [2] 109% | [3] 129% | [4] 108% | [5] 116% | [6] 104% | [7] 94.5% | [8] 94% | [9] 105% | [10] 80.9% | [11] 102% | [12] 73.5% | [13] 143% | [14] 106% | [15] 130% | [16] 102% | [17] 127% | [20] 104% | [18] 105% | [19] 105%
